Laboratory results: PMC7862700, “An all-to-all approach to the identification of sequence-specific readers for epigenetic DNA modifications on cytosine”

Key:
Experiment in all cases: DAPPL (digital affinity profiling via proximity ligation, sequencing); 10 mM Tris-HCl pH 7.5, 50 mM NaCl, 1 mM DTT, 4% glycerol, room temperature, 30 min; GST-TFs on glutathione beads, 16-mer random dsDNA library, 0.1% formaldehyde crosslink after washing; high values mean tight binding
FLI1 = target: T1, FLI1 (Homo sapiens, UniProt Q01543 1-452); conditions: protein: recombinant; tags: N-terminal GST; dsDNA, one strand shown
T1 sequence: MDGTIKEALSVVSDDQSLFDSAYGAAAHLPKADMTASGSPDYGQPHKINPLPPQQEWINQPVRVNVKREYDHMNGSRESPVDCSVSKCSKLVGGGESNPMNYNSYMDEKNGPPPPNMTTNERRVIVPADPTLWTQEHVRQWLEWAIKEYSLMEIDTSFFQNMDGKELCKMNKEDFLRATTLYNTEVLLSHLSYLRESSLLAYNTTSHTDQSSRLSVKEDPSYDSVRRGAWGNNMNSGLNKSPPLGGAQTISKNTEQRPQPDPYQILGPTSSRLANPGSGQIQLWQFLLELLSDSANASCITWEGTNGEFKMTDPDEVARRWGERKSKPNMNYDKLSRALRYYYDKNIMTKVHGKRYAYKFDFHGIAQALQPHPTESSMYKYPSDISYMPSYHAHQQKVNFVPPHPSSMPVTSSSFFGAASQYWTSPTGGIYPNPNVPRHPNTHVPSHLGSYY
In short: (§1)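 A tag-only sample was pooled with DNA-barcoded human transcription factors that had been expressed in yeast as GST fusions and captured on glutathione beads. The pools were incubated for 30 min at room temperature with 200 nmole of a random double-stranded 16-mer DNA library in Tris/NaCl/DTT/glycerol buffer, then washed, crosslinked with 0.1% formaldehyde, proximity-ligated (BsaI/T4 ligase, 1 h, 37 °C), PCR-amplified and sequenced on an Illumina NextSeq500. Binding signal is each hexamer's read frequency for a factor divided by its frequency for the tag-only sample.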

ELK1 = target: T2, ELK1 (Homo sapiens, UniProt P19419 1-428); conditions: protein: recombinant; tags: N-terminal GST; dsDNA, one strand shown
T2 sequence: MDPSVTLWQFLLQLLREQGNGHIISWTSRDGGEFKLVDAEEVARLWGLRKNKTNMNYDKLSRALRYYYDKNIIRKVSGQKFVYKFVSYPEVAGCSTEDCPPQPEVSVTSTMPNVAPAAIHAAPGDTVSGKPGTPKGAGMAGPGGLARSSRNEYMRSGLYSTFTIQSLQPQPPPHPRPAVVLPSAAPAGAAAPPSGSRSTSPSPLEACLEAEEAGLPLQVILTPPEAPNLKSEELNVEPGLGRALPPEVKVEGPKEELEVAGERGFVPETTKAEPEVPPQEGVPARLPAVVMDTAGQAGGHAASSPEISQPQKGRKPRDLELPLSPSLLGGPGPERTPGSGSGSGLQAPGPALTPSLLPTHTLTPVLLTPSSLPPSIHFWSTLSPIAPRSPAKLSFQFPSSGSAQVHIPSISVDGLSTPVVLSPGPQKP
In short: as §1

GABPA = target: T3, GABPA (Homo sapiens, UniProt Q06546 1-454); conditions: protein: recombinant; tags: N-terminal GST; dsDNA, one strand shown
T3 sequence: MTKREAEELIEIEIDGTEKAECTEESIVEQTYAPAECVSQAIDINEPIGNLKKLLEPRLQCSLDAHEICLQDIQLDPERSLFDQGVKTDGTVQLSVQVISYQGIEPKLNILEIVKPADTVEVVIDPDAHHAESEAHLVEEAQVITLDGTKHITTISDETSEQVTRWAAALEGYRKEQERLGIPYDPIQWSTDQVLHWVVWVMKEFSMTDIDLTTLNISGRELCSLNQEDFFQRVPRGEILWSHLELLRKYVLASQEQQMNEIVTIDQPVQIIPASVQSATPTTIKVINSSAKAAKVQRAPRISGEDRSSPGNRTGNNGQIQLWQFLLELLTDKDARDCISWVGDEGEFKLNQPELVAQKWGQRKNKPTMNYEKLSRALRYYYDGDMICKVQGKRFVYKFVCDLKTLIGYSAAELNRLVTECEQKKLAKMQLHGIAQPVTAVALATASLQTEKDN
In short: as §1

ERG = target: T4, ERG (Homo sapiens, UniProt P11308 1-479); conditions: protein: recombinant; tags: N-terminal GST; dsDNA, one strand shown
T4 sequence: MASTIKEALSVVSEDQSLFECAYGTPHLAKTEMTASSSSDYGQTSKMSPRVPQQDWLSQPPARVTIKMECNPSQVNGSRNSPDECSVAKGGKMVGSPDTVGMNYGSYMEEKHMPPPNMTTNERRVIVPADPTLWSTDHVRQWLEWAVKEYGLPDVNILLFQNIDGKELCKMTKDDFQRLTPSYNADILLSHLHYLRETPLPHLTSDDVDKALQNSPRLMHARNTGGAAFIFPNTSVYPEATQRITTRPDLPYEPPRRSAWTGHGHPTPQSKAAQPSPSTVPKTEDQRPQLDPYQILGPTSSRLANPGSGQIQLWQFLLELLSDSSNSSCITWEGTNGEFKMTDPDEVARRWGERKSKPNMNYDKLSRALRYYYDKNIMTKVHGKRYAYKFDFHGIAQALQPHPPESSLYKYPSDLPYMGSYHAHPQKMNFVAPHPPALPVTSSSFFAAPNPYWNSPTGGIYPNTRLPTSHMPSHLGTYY
In short: as §1

ELF1 = ELF1 (Homo sapiens, UniProt P32519 1-619); conditions: protein: recombinant; tags: N-terminal GST; dsDNA, one strand shown
In short: as §1

EHF = target: T5, EHF (Homo sapiens, UniProt Q9NZC4 1-300); conditions: protein: recombinant; tags: N-terminal GST; dsDNA, one strand shown
T5 sequence: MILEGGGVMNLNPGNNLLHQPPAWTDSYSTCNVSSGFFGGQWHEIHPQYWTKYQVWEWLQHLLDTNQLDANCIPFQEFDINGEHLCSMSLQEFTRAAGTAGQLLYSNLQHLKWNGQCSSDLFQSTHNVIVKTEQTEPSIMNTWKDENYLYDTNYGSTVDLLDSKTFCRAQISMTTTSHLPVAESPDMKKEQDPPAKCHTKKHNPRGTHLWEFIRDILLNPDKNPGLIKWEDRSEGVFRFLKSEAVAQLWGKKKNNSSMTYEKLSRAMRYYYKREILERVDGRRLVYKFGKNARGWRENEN
In short: as §1

SPI1 = SPI1 (Homo sapiens, UniProt P17947 1-270); conditions: protein: recombinant; tags: N-terminal GST; dsDNA, one strand shown
In short: as §1

SPIB = SPIB (Homo sapiens, UniProt Q01892 1-262); conditions: protein: recombinant; tags: N-terminal GST; dsDNA, one strand shown
In short: as §1

ELK3 = target: T6, ELK3 (Homo sapiens, UniProt P41970 1-407); conditions: protein: recombinant; tags: N-terminal GST; dsDNA, one strand shown
T6 sequence: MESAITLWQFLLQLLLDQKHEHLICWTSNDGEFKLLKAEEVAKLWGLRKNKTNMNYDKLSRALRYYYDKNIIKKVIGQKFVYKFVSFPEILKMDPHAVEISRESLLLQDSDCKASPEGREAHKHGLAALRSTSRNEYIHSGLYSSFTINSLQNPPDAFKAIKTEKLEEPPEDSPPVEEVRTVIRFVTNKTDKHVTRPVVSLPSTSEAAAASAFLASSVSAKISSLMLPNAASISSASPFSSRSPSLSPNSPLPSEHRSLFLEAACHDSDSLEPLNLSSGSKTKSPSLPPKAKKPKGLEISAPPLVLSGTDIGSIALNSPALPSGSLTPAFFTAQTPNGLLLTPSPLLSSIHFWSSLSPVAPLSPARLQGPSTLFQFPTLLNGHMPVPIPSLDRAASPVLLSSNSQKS
In short: as §1

FEV = target: T7, FEV (Homo sapiens, UniProt Q99581 1-238); conditions: protein: recombinant; tags: N-terminal GST; dsDNA, one strand shown
T7 sequence: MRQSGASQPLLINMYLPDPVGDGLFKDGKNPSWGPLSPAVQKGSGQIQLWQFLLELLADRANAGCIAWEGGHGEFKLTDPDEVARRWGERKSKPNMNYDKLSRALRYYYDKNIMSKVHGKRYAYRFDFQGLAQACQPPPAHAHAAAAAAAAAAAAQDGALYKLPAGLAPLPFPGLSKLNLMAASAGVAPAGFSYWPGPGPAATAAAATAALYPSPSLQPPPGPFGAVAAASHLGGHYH
In short: as §1

ETV5 = ETV5 (Homo sapiens, UniProt P41161 1-510); conditions: protein: recombinant; tags: N-terminal GST; dsDNA, one strand shown
In short: as §1

HSF1 = HSF1 (Homo sapiens, UniProt Q00613 1-529); conditions: protein: recombinant; tags: N-terminal GST; chain copies: 3; dsDNA, one strand shown
In short: as §1

ELF4 = ELF4 (Homo sapiens, UniProt Q99607 1-663); conditions: protein: recombinant; tags: N-terminal GST; dsDNA, one strand shown
In short: as §1

ELK4 = target: T8, ELK4 (Homo sapiens, UniProt P28324-2 1-405); conditions: protein: recombinant; tags: N-terminal GST; dsDNA, one strand shown
T8 sequence: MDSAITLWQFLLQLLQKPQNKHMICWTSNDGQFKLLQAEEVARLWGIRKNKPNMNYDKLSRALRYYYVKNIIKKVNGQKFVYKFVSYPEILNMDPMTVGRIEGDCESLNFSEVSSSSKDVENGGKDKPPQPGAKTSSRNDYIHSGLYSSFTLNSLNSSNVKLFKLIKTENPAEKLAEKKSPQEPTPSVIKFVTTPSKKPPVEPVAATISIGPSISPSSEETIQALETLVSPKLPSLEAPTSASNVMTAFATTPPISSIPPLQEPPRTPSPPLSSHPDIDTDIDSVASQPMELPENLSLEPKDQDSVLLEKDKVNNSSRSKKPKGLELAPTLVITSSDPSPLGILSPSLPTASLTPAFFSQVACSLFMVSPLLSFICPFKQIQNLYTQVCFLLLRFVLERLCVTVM
In short: as §1

ELF3 = target: T9, ELF3 (Homo sapiens, UniProt P78545 1-371); conditions: protein: recombinant; tags: N-terminal GST; dsDNA, one strand shown
T9 sequence: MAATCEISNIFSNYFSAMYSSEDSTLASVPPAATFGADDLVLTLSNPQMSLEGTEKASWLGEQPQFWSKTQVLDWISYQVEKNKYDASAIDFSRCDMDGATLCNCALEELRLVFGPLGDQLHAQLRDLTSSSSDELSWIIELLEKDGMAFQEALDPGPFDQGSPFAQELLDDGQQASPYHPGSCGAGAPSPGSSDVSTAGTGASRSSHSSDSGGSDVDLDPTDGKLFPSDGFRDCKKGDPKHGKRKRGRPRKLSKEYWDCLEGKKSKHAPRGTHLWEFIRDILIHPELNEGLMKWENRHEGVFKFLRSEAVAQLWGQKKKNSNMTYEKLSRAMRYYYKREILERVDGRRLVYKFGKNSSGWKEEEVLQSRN
In short: as §1

ETV1 = ETV1 (Homo sapiens, UniProt P50549 1-477); conditions: protein: recombinant; tags: N-terminal GST; dsDNA, one strand shown
In short: as §1

Chain of ETV1 (P50549 whole entry): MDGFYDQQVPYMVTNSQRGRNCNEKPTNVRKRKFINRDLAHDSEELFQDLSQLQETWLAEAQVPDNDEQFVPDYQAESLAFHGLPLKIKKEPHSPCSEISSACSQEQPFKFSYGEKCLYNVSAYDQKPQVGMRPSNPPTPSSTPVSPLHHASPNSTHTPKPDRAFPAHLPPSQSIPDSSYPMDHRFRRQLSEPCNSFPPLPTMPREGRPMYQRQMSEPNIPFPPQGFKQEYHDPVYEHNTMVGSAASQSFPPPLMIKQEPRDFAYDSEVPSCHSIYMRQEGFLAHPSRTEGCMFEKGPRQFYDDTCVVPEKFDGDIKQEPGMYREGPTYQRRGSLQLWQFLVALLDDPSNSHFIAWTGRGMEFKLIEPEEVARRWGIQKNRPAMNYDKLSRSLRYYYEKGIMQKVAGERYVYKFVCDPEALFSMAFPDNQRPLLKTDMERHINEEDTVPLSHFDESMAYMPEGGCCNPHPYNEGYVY
Chain of ELF1 (P32519 whole entry): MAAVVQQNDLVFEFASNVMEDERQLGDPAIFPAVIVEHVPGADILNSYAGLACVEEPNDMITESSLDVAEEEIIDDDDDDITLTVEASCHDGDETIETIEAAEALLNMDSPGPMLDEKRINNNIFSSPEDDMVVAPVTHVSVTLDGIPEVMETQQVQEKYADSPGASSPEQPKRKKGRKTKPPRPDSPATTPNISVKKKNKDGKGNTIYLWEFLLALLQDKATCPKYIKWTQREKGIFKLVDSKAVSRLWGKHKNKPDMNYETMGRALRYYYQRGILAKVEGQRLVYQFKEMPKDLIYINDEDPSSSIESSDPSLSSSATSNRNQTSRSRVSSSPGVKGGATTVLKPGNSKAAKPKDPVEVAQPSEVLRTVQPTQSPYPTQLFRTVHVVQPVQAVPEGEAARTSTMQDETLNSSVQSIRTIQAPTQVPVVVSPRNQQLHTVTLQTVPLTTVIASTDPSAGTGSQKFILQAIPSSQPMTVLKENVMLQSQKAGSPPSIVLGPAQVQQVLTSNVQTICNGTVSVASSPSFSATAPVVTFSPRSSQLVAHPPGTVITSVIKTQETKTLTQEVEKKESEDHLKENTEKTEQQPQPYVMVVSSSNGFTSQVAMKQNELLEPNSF
Chain of ETV5 (P41161 whole entry): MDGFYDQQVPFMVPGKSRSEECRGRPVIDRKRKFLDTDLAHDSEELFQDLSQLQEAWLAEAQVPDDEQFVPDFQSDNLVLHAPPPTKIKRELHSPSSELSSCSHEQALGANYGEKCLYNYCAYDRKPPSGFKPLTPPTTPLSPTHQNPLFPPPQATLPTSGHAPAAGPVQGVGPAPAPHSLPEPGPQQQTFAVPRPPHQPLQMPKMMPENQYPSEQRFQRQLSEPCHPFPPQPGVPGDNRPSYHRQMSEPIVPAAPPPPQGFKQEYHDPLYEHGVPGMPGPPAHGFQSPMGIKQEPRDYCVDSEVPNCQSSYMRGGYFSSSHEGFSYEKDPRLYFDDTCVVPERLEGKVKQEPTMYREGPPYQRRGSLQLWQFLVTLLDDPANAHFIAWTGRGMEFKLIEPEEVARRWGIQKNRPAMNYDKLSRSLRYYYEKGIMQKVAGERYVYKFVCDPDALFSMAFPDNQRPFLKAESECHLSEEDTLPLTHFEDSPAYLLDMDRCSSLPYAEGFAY
Chain of HSF1 (Q00613 whole entry): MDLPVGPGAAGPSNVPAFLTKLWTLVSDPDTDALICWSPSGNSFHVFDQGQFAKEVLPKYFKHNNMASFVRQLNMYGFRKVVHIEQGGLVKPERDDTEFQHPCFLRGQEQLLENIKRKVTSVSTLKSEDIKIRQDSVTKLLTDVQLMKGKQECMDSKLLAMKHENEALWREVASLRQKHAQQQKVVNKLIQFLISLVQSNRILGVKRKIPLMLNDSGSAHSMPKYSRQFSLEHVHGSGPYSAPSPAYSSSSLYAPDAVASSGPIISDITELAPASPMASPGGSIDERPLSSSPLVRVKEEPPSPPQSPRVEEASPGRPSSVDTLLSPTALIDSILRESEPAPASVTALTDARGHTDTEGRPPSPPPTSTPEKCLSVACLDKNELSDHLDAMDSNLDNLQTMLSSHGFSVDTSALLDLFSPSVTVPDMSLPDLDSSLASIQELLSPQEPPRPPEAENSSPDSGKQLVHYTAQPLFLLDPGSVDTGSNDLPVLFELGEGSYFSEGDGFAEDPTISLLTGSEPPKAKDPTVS
Chain of ELF4 (Q99607 whole entry): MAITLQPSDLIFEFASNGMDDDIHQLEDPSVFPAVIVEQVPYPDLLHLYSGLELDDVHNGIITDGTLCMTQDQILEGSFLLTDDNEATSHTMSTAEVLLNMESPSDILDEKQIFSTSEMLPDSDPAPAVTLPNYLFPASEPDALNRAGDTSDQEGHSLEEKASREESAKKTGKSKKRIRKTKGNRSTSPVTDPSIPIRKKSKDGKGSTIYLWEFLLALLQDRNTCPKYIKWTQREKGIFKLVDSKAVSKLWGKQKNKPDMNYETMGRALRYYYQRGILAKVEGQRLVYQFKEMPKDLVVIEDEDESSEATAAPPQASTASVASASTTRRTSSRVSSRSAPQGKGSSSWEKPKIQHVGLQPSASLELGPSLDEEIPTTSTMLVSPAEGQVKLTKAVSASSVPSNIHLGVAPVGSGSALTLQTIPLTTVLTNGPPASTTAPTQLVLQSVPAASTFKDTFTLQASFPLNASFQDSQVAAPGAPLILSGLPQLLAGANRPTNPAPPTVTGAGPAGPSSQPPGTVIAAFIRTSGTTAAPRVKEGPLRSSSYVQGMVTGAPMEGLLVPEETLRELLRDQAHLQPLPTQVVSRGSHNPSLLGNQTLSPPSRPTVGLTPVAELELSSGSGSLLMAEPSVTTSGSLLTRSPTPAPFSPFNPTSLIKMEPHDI
Chain of SPIB (Q01892 whole entry): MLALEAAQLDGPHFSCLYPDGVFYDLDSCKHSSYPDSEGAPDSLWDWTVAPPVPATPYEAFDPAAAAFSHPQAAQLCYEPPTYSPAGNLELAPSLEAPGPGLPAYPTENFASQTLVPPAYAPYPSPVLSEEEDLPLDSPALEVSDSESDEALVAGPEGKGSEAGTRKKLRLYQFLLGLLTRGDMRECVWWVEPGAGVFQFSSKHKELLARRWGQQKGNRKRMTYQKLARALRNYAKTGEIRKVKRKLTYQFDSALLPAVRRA

In the case of CAAGCA, the binding signal (FLI1) is reported as 1.1 fold enrichment (6-mer frequency, TF over GST control), the binding signal (ELK1) is reported as 1.1 fold enrichment (6-mer frequency, TF over GST control) and the binding signal (GABPA) is reported as 1.14 fold enrichment (6-mer frequency, TF over GST control). The binding signal (ERG) was 1.07 fold enrichment (6-mer frequency, TF over GST control), the binding signal (ELF1) was 1.18 fold enrichment (6-mer frequency, TF over GST control) and the binding signal (EHF) was 1.02 fold enrichment (6-mer frequency, TF over GST control). The binding signal (SPI1) was 1.07 fold enrichment (6-mer frequency, TF over GST control), the binding signal (SPIB) was 1.06 fold enrichment (6-mer frequency, TF over GST control) and the binding signal (ELK3) was 1.1 fold enrichment (6-mer frequency, TF over GST control). The binding signal (FEV) was 1.13 fold enrichment (6-mer frequency, TF over GST control), the binding signal (ETV5) was 1.17 fold enrichment (6-mer frequency, TF over GST control) and the binding signal (HSF1) was 1.03 fold enrichment (6-mer frequency, TF over GST control). For the same sequence, the binding signal (ELF4) was 1.16 fold enrichment (6-mer frequency, TF over GST control), the binding signal (ELK4) was 1.14 fold enrichment (6-mer frequency, TF over GST control) and the binding signal (ELF3) was 1.28 fold enrichment (6-mer frequency, TF over GST control). For the same sequence, the binding signal (ETV1) was 1.1 fold enrichment (6-mer frequency, TF over GST control).
